Hits are enriched below; roughly 2.4% of the tested compounds scored in any of these assays.
Rango release inh = qHTS Assay for Inhibitors of RanGTP induced Rango (Ran-regulated importin-beta cargo) - Importin beta complex dissociation; Biochemical FRET Rango-importin beta, RanGTP-induced dissociation; Snurportin-1 (Homo sapiens) + GTP-binding nuclear protein Ran (Homo sapiens) + Importin …; Potency, µM (titrated, usually from 46.1 µM); actives 0.071% (n = 340,000); calls by dose curve; also: nearly all actives have a fitted effect of over 45% in size
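Rango/importin beta premix (0.1/0.25 uM final), PBS + 1 mM DTT + 0.02% Tween-20 + 0.1% BSA; cpd 5 min RT; FRET pre-read; + RanGTP-RCC1 (0.6 uM Ran, 2 mM GTP, 0.2 uM RCC1); 45 min RT; FRET post-read, ex 430, em 486/530 nm.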
Rango-impB inh = qHTS Assay for Inhibitors of Rango (Ran-regulated importin-beta cargo) - Importin beta complex formation; Importin subunit beta-1 (Homo sapiens), Q14974; Rango CFP/YFP FRET sensor + importin beta, 45 min; Potency, µM (doses to about 92.2 µM); actives 0.031% (n = 340,000); calls by dose curve; also: nearly all actives have a fitted effect of over 15% in size
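FRET biosensor (snurportin 1 IBB flanked by EYFP and cerulean), 50 nM, with compound 5 min, then 0.125 microM importin beta in PBS, 1 mM DTT, 0.02% Tween-20, 0.1% BSA. CFP/YFP ratio read after 45 min at room temperature; pre-read flags interference.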
PKM2 activator = qHTS Assay for Activators of Human Muscle isoform 2 Pyruvate Kinase; purified PKM2, Kinase-Glo ATP luminescence, activation; response scale: 0% is enzyme alone, no compound; actives 0.34% (n = 260,000); Potency, µM (top dose mostly 57.5 µM), usual class: activators; Pyruvate kinase PKM (Homo sapiens), P14618; AID 1631, 2009; also: nearly all actives have a fitted effect of over 55% in size
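ATP formation by purified human PK-M2, quantified via coupled luciferase luminescence after 1 h at room temperature with 0.1 mM ADP and 0.5 mM PEP final.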
Tb PFK inh = qHTS Assay to Find Inhibitors of T. brucei phosphofructokinase; ATP-dependent 6-phosphofructokinase (Trypanosoma brucei brucei), O15648; T. brucei PFK, ADP-Glo luminescence; Potency, µM (titrated, usually from 57.5 µM), most hits filed as inhibitors; AID 485367, 2010; actives 0.17% (n = 330,000); also: nearly all actives have a fitted effect of over 60% in size
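Activity is normalized to no-enzyme wells (full inhibition) and 1.25 nM enzyme wells (no inhibition). Reaction: 0.5 mM F6P, 0.1 mM ATP, 45 min RT, ADP-Glo luminescence; concentration-response curves fitted and classed by quality.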
PGK inhibitor = qHTS Assay to Find Inhibitors of Phosphoglycerate Kinase; Phosphoglycerate kinase, glycosomal (Trypanosoma brucei brucei), P07378; PGK/GAPDH coupled, Kinase-Glo luminescence, 60 min; Potency, µM (top dose mostly 57.5 µM), usual class: inhibitors; actives 0.043% (n = 380,000); also: nearly all actives have a fitted effect of over 60% in size
Target sequence (P07378 whole entry, looked up): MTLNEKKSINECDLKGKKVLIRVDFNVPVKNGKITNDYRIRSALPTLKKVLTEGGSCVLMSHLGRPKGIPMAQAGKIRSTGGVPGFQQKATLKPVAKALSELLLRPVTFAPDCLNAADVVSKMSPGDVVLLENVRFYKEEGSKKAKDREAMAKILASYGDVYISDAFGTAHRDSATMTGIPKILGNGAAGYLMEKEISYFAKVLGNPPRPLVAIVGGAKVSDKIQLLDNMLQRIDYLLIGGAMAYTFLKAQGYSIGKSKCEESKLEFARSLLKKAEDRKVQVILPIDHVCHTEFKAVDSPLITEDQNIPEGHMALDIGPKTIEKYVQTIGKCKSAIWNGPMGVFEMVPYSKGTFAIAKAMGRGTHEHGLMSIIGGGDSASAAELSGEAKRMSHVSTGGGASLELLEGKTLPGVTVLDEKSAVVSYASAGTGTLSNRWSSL
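Luminescent ATP detection (Kinase-Glo Plus) follows a 60-minute room-temperature incubation, with wells lacking PGK as controls. Buffer: 100 mM TEA (pH 7.6), 5 mM MgCl2, 0.01% Tween-20. Coupling enzyme GAPDH (100 nM final) supplies unstable 1,3-BPG in-well.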
ELG1 repair inh = qHTS screen for small molecules that inhibit ELG1-dependent DNA repair in human embryonic kidney (HEK293T) cells expressing luciferase-tagged ELG1 | HEK293T ELG1-luciferase reporter, luminescence, 16 h; DNA damage induced by 5-fluorouridine | Potency, µM (highest dose often 46.1 µM), actives largely listed as inhibitors | actives 2.3% (n = 330,000) | AID 504467, 2011; also: nearly all actives have a fitted effect of over 55% in size
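In this reporter screen, reduction of luminescence relative to DMSO vehicle indicated activity. Compounds and 5-fluorouridine were added together to 2,000 cells per well, incubated for 16 hr at 37 °C, then developed with ONE-Glo.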
ELG1 FLuc counter = qHTS screen for small molecules that inhibit ELG1-dependent DNA repair: Hit Confirmation in Cell-Based Luciferin Assay | shares compounds with ELG1 repair inh | cell-free firefly luciferase luminescence counter-screen, ViewLux | Potency, µM (highest dose often 46.1 µM), most hits filed as inhibitors | actives 3% (n = 350) | AID 624247, 2012
ELG1 Luc conf = HTS assay for small molecules that inhibit ELG1-dependent DNA repair in human embryonic kidney (HEK293T) cells expressing luciferase-tagged ELG1: Hit Confirmation | shares compounds with ELG1 repair inh | HEK293T ELG1-luciferase levels, luminescence; cells co-treated with 5-fluorouridine | Potency, µM (titrated, usually from 46.1 µM), hits mostly inhibitors | actives 68% (n = 670) | AID 624248, 2012; also: nearly all actives have a fitted effect of over 55% in size
ELG1 MMS Luc = MMS-stimulated human ELG1 repair inhibition, confirmed. shares compounds with ELG1 repair inh. actives 53% (n = 670). HEK293T luciferase-tagged ELG1 level, MMS stimulated. Potency, µM (highest dose often 46.1 µM), usual class: inhibitors; also: nearly all actives have a fitted effect of over 60% in size
ELG1 5-FU = qHTS screen for small molecules that inhibit ELG1-dependent DNA repair: Hit Confirmation with 5FU Viability | Potency, µM (series often up to 46.1 µM), hits mostly cytotoxic | shares compounds with ELG1 repair inh | 670 tested, under 10 active | cell viability with 5-FU, ELG1-dependent repair;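 also: ELG1-luc HEK293T cells cotreated with 5-fluorouridine at 10 µM final; viability measured 16 h after compound addition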
ELG1 MMS viab = qHTS screen for small molecules that inhibit ELG1-dependent DNA repair: Hit Confirmation with MMS Viability; shares compounds with ELG1 repair inh; actives 33% (n = 670); AID 624251, 2012; Potency, µM (series often up to 46.1 µM), actives largely listed as cytotoxic; Cell viability with MMS, ELG1-dependent DNA repair;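 also: ELG1-luc HEK293T cells co-treated with 10 µM MMS; viability read 16 h after compound addition; nearly all actives have a fitted effect of over 60% in size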
ELG1 unstim viab = qHTS screen for small molecules that inhibit ELG1-dependent DNA repair: Hit Confirmation with Unstimulated Viability Assay | shares compounds with ELG1 repair inh | cell viability counter-screen, unstimulated, luminescence | Potency, µM (series often up to 45.9 µM), actives largely listed as cytotoxic | actives 8% (n = 900) | AID 624252, 2012;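 also: compound exposure lasted 16 hours before reading; nearly all actives have a fitted effect of over 55% in size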
FLuc enzyme = qHTS screen for small molecules that inhibit ELG1-dependent DNA repair: Hit Confirmation in Biochemical Luciferin Assay; shares compounds with ELG1 repair inh; purified firefly luciferase, luminescence counter-screen; Potency, µM (series often up to 57.5 µM), most hits filed as inhibitors; actives 10% (n = 350); AID 624253, 2012
A number is an active result; - = inactive; ? = inconclusive; . = no result shown. Unless noted, calls follow the shape of the dose curve; as a rule, active = well fitted curve in the direction sought with a large enough effect; inconclusive = small, poorly fitted or top-dose-only effect, or another doubt; inactive = no such curve, though single readings can be large; an effect the other way counts as inactive or inconclusive.

SMILES	Rango release inh	Rango-impB inh	PKM2 activator	Tb PFK inh	PGK inhibitor	ELG1 repair inh	ELG1 Luc conf	ELG1 MMS Luc	ELG1 5-FU	ELG1 MMS viab	ELG1 unstim viab	others
O=C(CSc1ncc(S(=O)(=O)c2ccc(Br)cc2)c(=O)[nH]1)NCc1ccc(Cl)cc1	.	.	.	.	-	.	.	.	.	.	.
O=C(CSc1nnc(-c2csc3c2CCCC3)o1)Nc1ccccc1	-	-	-	-	-	?	.	.	.	.	?	ELG1 FLuc counter=-;FLuc enzyme=-
COc1cccc(CN2C(=O)C(C)N(C(=O)c3c(F)cccc3F)c3ccccc32)c1 (stereo not drawn)	-	-	.	-	.	?	.	.	.	.	.
CN(C(=O)c1sc2nc(N3CCOCC3)c3c(c2c1N)CCCC3)c1ccccc1	-	-	-	-	-	13µM	16µM	22µM	?	-	-	ELG1 FLuc counter=-;FLuc enzyme=-
c1ccc(CCc2nn3c(-c4ccncc4)nnc3s2)cc1	-	-	-	-	-	2.6µM	5µM	?	-	-	-
O=C(Nc1ccc(Br)cc1)c1ccc(F)c(S(=O)(=O)N2CCN(c3ccccn3)CC2)c1	-	-	-	-	-	2.9µM	32µM	?	-	?	?	ELG1 FLuc counter=-;FLuc enzyme=-
CSc1nc2nc3c(cc2c(=O)n1-c1ccccc1)COC(C)(C)C3	-	-	-	-	-	-	.	.	.	.	.
COc1ccc(NC(=O)c2c(N)no[n+]2[O-])c(OC)c1	-	-	.	-	-	?	.	.	.	.	.
CC(=O)Nc1ccc(C(=O)Nc2ccc(S(=O)(=O)N3CCCC3)cc2)cc1	-	-	-	-	-	?	.	.	.	.	.
O=C(CSc1nc2ccccc2o1)Nc1ccccc1N1CCCCCC1	-	-	-	-	-	-	.	.	.	.	-	ELG1 FLuc counter=-;FLuc enzyme=-
CCc1c(C)nc2cc(-c3cc(OC)cc(OC)c3)nn2c1N1CCN(CCN2CCOCC2)CC1	-	-	-	-	-	2.6µM	4.4µM	?	?	-	-
Cc1ccc(NC(=S)N(Cc2cccs2)Cc2cc3cccc(C)c3[nH]c2=O)cc1	-	-	-	-	-	?	4.4µM	?	?	-	-
COc1cccc2cc(-c3cc(=O)oc4ccc(OCC(C)=O)cc34)oc12	-	-	.	-	-	2.6µM	6.3µM	11µM	-	-	?
Fc1ccccc1N1CCN(c2nnc(C(F)(F)F)c3nnn(Cc4ccccc4)c23)CC1	.	.	.	.	-	.	.	.	.	.	.
Cc1c(CC(=O)N2CCN(C(=O)C3COc4ccccc4O3)CC2)c(=O)oc2c(C)c(O)ccc12 (stereo not drawn)	?	?	-	-	-	0.58µM	3.97µM	?	?	-	?	ELG1 FLuc counter=-;FLuc enzyme=-
COc1cc2ncnc(Nc3cccc(Cl)c3)c2cc1OC	.	.	-	-	.	.	6.3µM	7.1µM	25µM	18µM	18µM
COc1ccc(NC(=O)/C=C/c2ccc(S(=O)(=O)N3CCOCC3)cc2)cc1	-	-	.	-	-	-	.	.	.	.	.
Cc1cc(C(=O)COC(=O)C23CC4CC(CC(O)(C4)C2)C3)c(C)n1C	-	-	.	-	-	?	.	.	.	.	-
Nc1ncnc2c1c(I)cn2C1OC(CO)C(O)C1O (stereo not drawn)	.	.	.	.	.	.	0.4µM	1µM	-	?	-	ELG1 FLuc counter=?;FLuc enzyme=-
CCOC(=O)N1CCN(C(=O)c2ccc3c(c2)N=C(C)c2cc(Cl)ccc2S3)CC1	-	-	.	-	-	3.7µM	8.9µM	?	?	?	?
CC(=O)c1cc2c(cc1NC(=O)CSc1nc3ccccc3o1)OCO2	-	-	-	-	-	?	.	.	.	.	-	ELG1 FLuc counter=-;FLuc enzyme=-
COc1ccc(NC(=O)c2cc3c(Cl)nc4ccccc4c3s2)c(OC)c1	-	-	-	-	-	-	.	.	.	.	.
Cc1nn(-c2ccc(C(=O)N3CCN(S(=O)(=O)c4ccccc4C(F)(F)F)CC3)cc2)c(C)c1Cl	-	-	.	-	-	3.26µM	7.05µM	?	?	?	?
O=C(NCc1ccco1)/C(=C/C=C/c1ccccc1)NC(=O)c1ccco1	-	-	-	-	-	-	.	.	.	.	.
Cc1cc(C)c(NC(=O)CSc2nc(COc3ccccc3)nc3ccccc23)c(C)c1	-	-	-	-	-	?	.	.	.	.	.
Cc1cc(N2CCN(C(=O)c3ccco3)CC2)c2ccccc2n1	-	-	-	-	-	-	.	.	.	.	.
Cc1ccc(-c2nnc(NCc3nc4ccccc4[nH]3)c3ccccc23)cc1S(=O)(=O)N1CCOCC1	-	-	-	-	-	4.61µM	7.05µM	15.8µM	-	?	?
COc1ccc(NC(=O)c2c(N)no[n+]2[O-])cc1	-	-	.	-	-	4.6µM	-	-	-	-	-
NC1=C(Cl)C(=O)c2ccc(S(N)(=O)=O)cc2C1=O	-	-	.	.	-	.	.	.	.	.	.

Screens from PubChem.
